Measurements from PubChem BioAssay (Tox21).
Records with an inconclusive call do not appear. Activity calls are given as the source filed them. Unless noted, calls follow the shape of the dose curve; as a rule, active = well fitted curve in the direction sought with a large enough effect in the repeat runs; inconclusive = weak or mixed curves; inactive = no such curve, though single readings can be large; an effect the other way counts as inactive or inconclusive.

Key:
[1] = qHTS assay to identify aromatase inhibitors - cell viability counter screen (AID 743084);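 also: cells stimulated with testosterone during compound exposure; nearly all actives have a fitted effect of over 55% in size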; also: potency is read from the fitted curve at half-maximal effect
[2] = molecular target: Aryl hydrocarbon receptor (Homo sapiens) (UniProt P35869); test: qHTS assay to identify small molecule that activate the aryl hydrocarbon receptor (AhR) signaling pathway (AID 743085); also: nearly all actives have a fitted effect of over 15% in size; also: potency is read from the fitted curve at half-maximal effect;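 as to activation: HG2L7.5c1 human HepG2 liver cells with stably integrated DRE-driven firefly reporter; series mostly up to about 70 µM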
How it was run: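 Steps: seed HepG2-AhR-luc cells; allow 5 h at 37C; pin-transfer test compound or vehicle; incubate 24 h at 37C; add viability dye (30 min, 37C) and read fluorescence; add luciferase substrate (30 min, RT) and read luminescence.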

[3] = molecular target: Peroxisome proliferator-activated receptor gamma (Homo sapiens) (UniProt P37231); test: qHTS assay to identify small molecule agonists of the peroxisome proliferator-activated receptor gamma (PPARg) signaling pathway (AID 743094; active = well fitted activation curve with a large enough effect in the signal ratio in the repeat runs, not every such curve was filed as active; the % refers to the signal ratio)
How it was run: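 Fluorescence-based beta-lactamase readout in HEK293H PPARg UAS-bla cells after 17 h compound exposure (37C) and 1 h B/G FRET substrate incubation at room temperature.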

[4] = qHTS assay to identify small molecule antagonists of the peroxisome proliferator-activated receptor gamma (PPARg) signaling pathway - cell viability counter screen (AID 743194); also: nearly all actives have a fitted effect of over 55% in size
How it was run: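 Cytotoxicity counter screen in PPARg-bla HEK293H cells, same wells as reporter assay. Compounds plus 50 nM rosiglitazone (final) for 17 h at 37 C, then viability read by CellTiter-Glo luminescence.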

[5] = qHTS assay for small molecule agonists of the antioxidant response element (ARE) signaling pathway (AID 743202; active = well fitted activation curve with a large enough effect in the signal ratio in the repeat runs, not every such curve was filed as active; the % refers to the signal ratio)
How it was run: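 HepG2 ARE-bla cells; 16 h treatment at 37 C; FRET-based beta-lactamase fluorescence read after 2 h substrate incubation at room temperature.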

[6] = qHTS assay for small molecule agonists of the antioxidant response element (ARE) signaling pathway - cell viability counter screen (AID 743203; calls by dose curve; also: nearly all actives have a fitted effect of over 55% in size)
How it was run: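 Parallel cytotoxicity read-out for the ARE-bla screen: HepG2 reporter cells, 16 hrs with compounds, then CellTiter-Glo luminescence.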

[7] = qHTS assay for small molecule activators of the heat shock response signaling pathway - cell viability counter screen (AID 743209); also: nearly all actives have a fitted effect of over 50% in size
How it was run: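 To flag cytotoxic compounds, HSE-bla HeLa cells plated at 1500 cells/well were dosed for 5 h at 37 C, followed by the reporter FRET read and then CellTiter-Glo, with luminescence recorded 30 min after reagent addition.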

[8] = qHTS assay for small molecule activators of the heat shock response signaling pathway (AID 743210; active = well fitted activation curve with a large enough effect in the signal ratio in the repeat runs, with a control signal flat, not every such curve was filed as active; the % refers to the signal ratio;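 also: HeLa cells with beta-lactamase reporter driven by heat shock elements; series mostly up to about 63 µM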)
How it was run: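 Following overnight attachment, HSE-bla HeLa cells received test compounds for 5 h at 37 C; beta-lactamase activity was then detected via FRET substrate fluorescence.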

[9] = molecular target: Peroxisome proliferator-activated receptor gamma (Homo sapiens) (UniProt P37231); test: qHTS assay to identify small molecule antagonists of the peroxisome proliferator-activated receptor gamma (PPARg) signaling pathway (AID 743191; calls by dose curve; also: series mostly up to about 63 µM; nearly all actives have a fitted effect of over 30% in size)
How it was run: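 GeneBLAzer PPARg UAS-bla HEK293H cells, 5 h post-plating, exposed to compounds 17 h at 37C. LiveBLAzer B/G FRET substrate added for 1 h at room temperature; beta-lactamase reporter read by fluorescence intensity.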

[10] = qHTS assay to identify small molecule that activate the aryl hydrocarbon receptor (AhR) signaling pathway - cell viability counter screen (AID 743086);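 also: HepG2 liver cells carrying the AhR DRE luciferase reporter; series mostly up to about 70 µM; nearly all actives have a fitted effect of over 45% in size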
How it was run: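 HepG2-AhR-luc (HG2L7.5c1) cells, 4000/well, treated 24 h at 37 C with compound; viability measured as CellTiter-Fluor fluorescence after 30 min in the same wells as the luciferase read.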
% is scaled to controls: 0 for no effect and ±100 for the full control effect.

Peroxisome proliferator-activated receptor gamma (Homo sapiens), sequence (P37231 whole entry, looked up): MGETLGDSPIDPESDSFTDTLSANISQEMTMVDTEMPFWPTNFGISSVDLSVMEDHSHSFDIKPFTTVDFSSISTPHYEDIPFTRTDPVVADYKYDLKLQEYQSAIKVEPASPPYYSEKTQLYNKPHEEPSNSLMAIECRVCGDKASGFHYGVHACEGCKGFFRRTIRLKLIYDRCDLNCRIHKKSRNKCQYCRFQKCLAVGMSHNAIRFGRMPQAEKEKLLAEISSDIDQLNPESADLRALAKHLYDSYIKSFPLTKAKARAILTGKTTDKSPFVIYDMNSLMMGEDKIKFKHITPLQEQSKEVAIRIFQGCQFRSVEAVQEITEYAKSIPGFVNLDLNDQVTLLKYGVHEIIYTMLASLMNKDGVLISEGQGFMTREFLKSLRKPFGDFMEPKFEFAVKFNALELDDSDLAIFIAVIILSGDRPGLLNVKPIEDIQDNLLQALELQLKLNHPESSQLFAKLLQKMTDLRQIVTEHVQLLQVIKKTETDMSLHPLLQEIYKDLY
Aryl hydrocarbon receptor (Homo sapiens), sequence (P35869 whole entry, looked up): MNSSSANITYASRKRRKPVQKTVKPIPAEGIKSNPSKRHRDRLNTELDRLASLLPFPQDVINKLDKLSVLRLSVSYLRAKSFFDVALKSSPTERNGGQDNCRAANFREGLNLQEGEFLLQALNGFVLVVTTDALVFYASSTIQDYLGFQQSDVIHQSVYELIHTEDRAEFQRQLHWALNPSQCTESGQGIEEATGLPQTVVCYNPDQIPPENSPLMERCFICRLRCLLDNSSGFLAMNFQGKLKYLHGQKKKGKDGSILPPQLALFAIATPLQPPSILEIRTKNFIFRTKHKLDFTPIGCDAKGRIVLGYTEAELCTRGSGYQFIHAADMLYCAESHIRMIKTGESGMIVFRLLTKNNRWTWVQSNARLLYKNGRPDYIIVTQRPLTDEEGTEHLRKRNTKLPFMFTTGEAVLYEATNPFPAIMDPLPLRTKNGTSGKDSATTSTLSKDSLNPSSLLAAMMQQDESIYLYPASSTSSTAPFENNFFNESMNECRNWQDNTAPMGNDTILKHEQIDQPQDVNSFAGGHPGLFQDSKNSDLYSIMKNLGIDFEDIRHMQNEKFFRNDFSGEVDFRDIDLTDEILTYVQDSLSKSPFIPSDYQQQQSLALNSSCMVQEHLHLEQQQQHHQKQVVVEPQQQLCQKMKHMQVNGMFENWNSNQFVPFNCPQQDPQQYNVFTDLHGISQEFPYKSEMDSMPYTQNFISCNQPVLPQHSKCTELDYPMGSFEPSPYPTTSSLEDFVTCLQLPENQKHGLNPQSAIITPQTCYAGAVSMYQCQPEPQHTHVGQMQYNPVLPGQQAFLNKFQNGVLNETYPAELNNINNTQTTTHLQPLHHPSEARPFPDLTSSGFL

CCCCCOC(=O)CCCCC
inactive: Potency [1] | Potency [2] | outcome [3] | outcome [4] | Potency [5] | Potency [6] | outcome [7] | outcome [8]

CC(C[N+](C)(C)C)OC(N)=O (stereo not given)
inactive: Potency [1] | Potency [2] | outcome [3] | Potency [9] | outcome [4] | Potency [6] | outcome [7] | outcome [8]

COC(=O)c1ccc(C)cc1C1=NC(C)(C(C)C)C(=O)N1 (stereo not given)
inactive: Potency [1] | Potency [2] | outcome [3] | Potency [9] | outcome [4] | Potency [6] | outcome [7] | outcome [8]

CC(=O)Nc1c(I)cc(I)c(C(=O)O)c1I
inactive: Potency [1] | Potency [2] | outcome [4] | Potency [5] | outcome [7]

Cc1c(O)cccc1O
inactive: Potency [1] | Potency [10] | outcome [3] | Potency [9] | outcome [4] | Potency [5] | Potency [6] | outcome [7] | outcome [8]

CC(=O)c1ccccc1O
inactive: Potency [1] | Potency [2] | outcome [3] | outcome [4] | Potency [6] | outcome [7]

CC(C)OC(=O)c1ccccc1
inactive: Potency [1] | Potency [2] | outcome [4] | Potency [5] | Potency [6] | outcome [7]

O=C(O)COc1nn(Cc2ccccc2)c2ccccc12
inactive: Potency [1] | Potency [2] | Potency [9] | outcome [4] | Potency [5] | Potency [6] | outcome [7]

NC(=O)COCCN1CCN(C(c2ccccc2)c2ccc(Cl)cc2)CC1 (stereo not given)
inactive: Potency [1] | Potency [2] | outcome [3] | Potency [9] | outcome [4] | Potency [6] | outcome [7] | outcome [8]

CCN(Cc1ccncc1)C(=O)C(CO)c1ccccc1 (stereo not given)
inactive: Potency [1] | Potency [2] | outcome [4] | Potency [6] | outcome [7]

COC(=O)[C@@H](N)Cc1ccc(O)c(O)c1
active: Potency [1] 26.6 µM | Potency [2] 26.6 µM
inactive: outcome [3] | outcome [4] | Potency [6] | outcome [7]

CN1CCN(c2cc3c(cc2F)c(=O)c(C(=O)O)cn3-c2ccc(F)cc2)CC1
inactive: Potency [1] | Potency [2] | outcome [4] | Potency [5] | Potency [6] | outcome [7] | outcome [8]

CN(C(=O)c1c(O)c2ccccc2n(C)c1=O)c1ccccc1
inactive: Potency [1] | Potency [10] | outcome [3] | outcome [4] | Potency [5] | Potency [6] | outcome [7] | outcome [8]

CCOC(=O)c1cccc(N)c1
inactive: Potency [1] | Potency [10] | outcome [4] | Potency [5] | Potency [6] | outcome [7] | outcome [8]

Cc1cnc(NS(=O)(=O)c2ccc(N)cc2)nc1
inactive: outcome [4] | Potency [5] | Potency [6] | outcome [7] | outcome [8]

NC(=O)c1cn(Cc2c(F)cccc2F)nn1
inactive: Potency [10] | outcome [4] | Potency [5] | Potency [6] | outcome [7] | outcome [8]

CCOC(=O)Nc1ccc(NCc2ccc(F)cc2)nc1N
inactive: Potency [1] | outcome [3] | Potency [9] | outcome [4] | Potency [5] | Potency [6] | outcome [7] | outcome [8]

Cc1sccc1Br
inactive: Potency [9] | outcome [4] | Potency [5] | Potency [6] | outcome [7]

CC(NC(CCc1ccccc1)C(=O)O)C(=O)N1C(=O)N(C)CC1C(=O)O (stereo not given)
inactive: Potency [9] | outcome [4] | Potency [5] | Potency [6] | outcome [7] | outcome [8]

NC(=O)c1ccc(N)cc1
inactive: Potency [1] | outcome [3] | Potency [9] | outcome [4] | Potency [5] | Potency [6] | outcome [7]

CCCCCCCCS(=O)(=O)Cl
inactive: Potency [2] | Potency [10] | outcome [3] | Potency [9] | outcome [4] | Potency [6] | outcome [7] | outcome [8]

C=C1CC[C@H]2C[C@@H]1C2(C)C
inactive: Potency [1] | Potency [10] | outcome [3] | outcome [4] | Potency [6] | outcome [7] | outcome [8]

CCOC(=O)C(=O)OCC
inactive: Potency [10] | outcome [3] | Potency [9] | outcome [4] | Potency [5] | Potency [6] | outcome [7] | outcome [8]

NCCc1cnc[nH]1
inactive: Potency [1] | Potency [10] | outcome [4] | Potency [5] | Potency [6] | outcome [8]

CC(C)NCC(O)c1ccc(NS(C)(=O)=O)cc1 (stereo not given)
inactive: Potency [10] | outcome [4] | Potency [5] | Potency [6] | outcome [7] | outcome [8]

Brc1c(NC2=NCCN2)ccc2nccnc12
inactive: Potency [1] | Potency [10] | outcome [4] | Potency [6] | outcome [7] | outcome [8]

CN(C)CCCSc1ccccc1NC(=O)/C=C/c1ccccc1
inactive: Potency [1] | outcome [3] | outcome [4] | Potency [5] | Potency [6] | outcome [7] | outcome [8]

COc1nc(N)nc2c1ncn2[C@@H]1O[C@H](CO)[C@@H](O)[C@@H]1O
inactive: Potency [1] | Potency [10] | outcome [4] | Potency [5] | Potency [6] | outcome [7]

CCN(CC)CCOCCOC(=O)C1(c2ccccc2)CCCC1
inactive: Potency [2] | outcome [3] | outcome [4] | Potency [5] | Potency [6] | outcome [7]

CCOC(=O)CC(C)=O
inactive: Potency [10] | outcome [4] | Potency [6] | outcome [7] | outcome [8]

CN1N=C(C(N)=O)CCC1=O
inactive: Potency [9] | outcome [4] | Potency [5] | Potency [6] | outcome [7] | outcome [8]

Cc1cccc(C)c1NC(=O)C(C)N (stereo not given)
inactive: Potency [1] | Potency [10] | Potency [6] | outcome [7] | outcome [8]

CCc1cccc2c(CCO)c[nH]c12
inactive: Potency [9] | outcome [4] | Potency [5] | Potency [6] | outcome [7]

COc1ccc(CCN(C)CCCC(C#N)(c2cc(OC)c(OC)c(OC)c2)C(C)C)cc1OC (stereo not given)
inactive: Potency [2] | outcome [4] | Potency [5] | Potency [6] | outcome [7] | outcome [8]

Cc1[nH]c(=O)c(C#N)cc1-c1ccc2nccn2c1
inactive: Potency [10] | outcome [4] | Potency [6] | outcome [7] | outcome [8]

c1cnc(N2CCN(Cc3ccc4c(c3)OCO4)CC2)nc1
inactive: Potency [1] | outcome [3] | Potency [9] | outcome [4] | Potency [5] | Potency [6] | outcome [8]

NS(=O)(=O)c1cc(C(=O)NN2C[C@H]3[C@H]4CCC(C4)[C@H]3C2)ccc1Cl
inactive: outcome [4] | Potency [6] | outcome [7] | outcome [8]

N[C@@H](C(=O)N[C@@H]1C(=O)N2C(C(=O)O)=C(Cl)CS[C@H]12)c1ccccc1
inactive: Potency [1] | outcome [3] | ratio activity, negative = inhibition [9] 6.67% [at 13.2 µM] | activity change, negative = cytotoxicity [4] 0.956% [at 13.2 µM] | activation [5] -0.175% [at 8.36 µM] | viability change, negative = cytotoxic [6] 3.71% [at 8.36 µM] | activity change, negative = cytotoxicity [7] -29.5% [at 13.2 µM] | activation [8] -0.803% [at 13.2 µM]

Cc1nc2c([nH]1)c(=O)n(C)c(=O)n2Cc1ccco1
inactive: Potency [1] | Potency [10] | outcome [4] | Potency [5] | Potency [6] | outcome [7] | outcome [8]

CCS(=O)(=O)c1ccc(OC)c(C(=O)OC)c1
inactive: outcome [4] | Potency [6] | outcome [7] | outcome [8]

CC(=O)OCC(=O)[C@@]1(O)CC[C@H]2[C@@H]3CCC4=CC(=O)CC[C@]4(C)[C@H]3C(=O)C[C@@]21C
inactive: Potency [1] | Potency [10] | outcome [4] | Potency [6]

CC(C)NCCCC1(C(N)=O)c2ccccc2-c2ccccc21
inactive: Potency [9] | outcome [4] | Potency [5] | Potency [6] | outcome [7] | outcome [8]

Nc1c2c(nc3ccccc13)CCCC2O (stereo not given)
inactive: Potency [1] | outcome [3] | outcome [4] | Potency [6] | outcome [7]

CC(C)=CCCC(C)CC(=O)O (stereo not given)
inactive: Potency [2] | Potency [10] | outcome [3] | outcome [4] | Potency [6] | outcome [7] | outcome [8]

COc1ccc2c(c1)CCCC2=O
inactive: Potency [9] | outcome [4] | Potency [6] | outcome [7] | outcome [8]

CC/C=C\CC/C=C/C(OCC)OCC
inactive: Potency [10] | outcome [4] | Potency [6] | outcome [7]

C=CCOCC(CC)(CO)COCC=C
inactive: Potency [10] | outcome [4] | Potency [5] | Potency [6] | outcome [7] | outcome [8]

COC(=O)CCSCCC(=O)OC
inactive: Potency [10] | outcome [4] | Potency [5] | Potency [6] | outcome [7] | outcome [8]
